# Hits are enriched below; roughly 10% of the tested compounds scored in any of these assays.
# FLuc inh: inhibitors of firefly (Photinus pyralis) luciferase; purified P. pyralis luciferase, luminescence, biochemical; hit rate 2.5% among 76,000; AID 1347043; P08659; Potency, µM (series often up to 115 µM), actives largely listed as inhibitors; also: % is scaled to controls: 0 for no effect and ±100 for the full control effect; nearly all actives have a fitted effect of over 65% in size
#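 Purified 10nM P. pyralis luciferase with 10uM D-luciferin and 10uM ATP in 50mM Tris acetate pH 7.5, 10mM Mg acetate, 0.01% Tween-20, 0.05% BSA. qHTS titration; luminescence read by CCD imager.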
# 3T3 cytotox: cytotoxic compounds in NIH 3T3 cells; NIH 3T3 viability, CellTiter-Glo ATP luminescence, 48-72 h; Potency, µM (titrated, usually from 96.7 µM), inactives show at the highest dose activity change, negative = cytotoxicity, most hits filed as inhibitors; hit rate 4.3% among 94,000; also: % is scaled to controls: 0 for no effect and ±100 for the full control effect; nearly all actives have a fitted effect of over 55% in size
#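 NIH 3T3 cells at 400 cells/well received 23 nL of compound by pintool and were incubated 48 or 72 h at 37 °C. Viability was read as ATP-coupled CellTiter-Glo luminescence.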
# HEK293 tox: kills HEK 293 cells; HEK 293 viability, ATP luminescence (CellTiter-Glo), 48-72 h; Potency, µM (series often up to 115 µM), for the others: top-dose activity change, negative = cytotoxicity, usual class: inhibitors; hit rate 6.6% among 94,000; AID 1345083; also: % is scaled to controls: 0 for no effect and ±100 for the full control effect; nearly all actives have a fitted effect of over 60% in size
#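 HEK 293 cells at 250 cells/well were exposed to compounds by pintool transfer for 48 or 72 hr at 37 degree Celsius, 5% CO2. Viability was read as ATP-coupled luminescence with CellTiter-Glo after 10 min at room temperature.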
# GPT2 inhibitor: blocks human glutamate pyruvate transaminase 2. Recombinant GPT2, coupled pyruvate oxidase/HRP Amplex Red fluorescence. Q8TD30. hit rate 0.25% among 100,000. Potency, µM (doses to about 57.7 µM), for inactives: top-dose activity change, negative = inhibition, hits mostly inhibitors; also: % is scaled to controls: 0 for no effect and ±100 for the full control effect; nearly all actives have a fitted effect of over 60% in size
#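 Inhibition is scored from Amplex Red fluorescence generated when pyruvate oxidase and HRP act on pyruvate released by GPT2. Reactions contain 10ng/uL enzyme, 250uM a-KG and 2mM L-alanine and run 30 min at room temperature.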
# hNpr1 antagonist: antagonists of human natriuretic peptide receptor Npr1; P16066; HEK293 hNpr1 GloSensor cGMP, ANP-stimulated luminescence; Potency, µM (series often up to 46.3 µM), inactives show at the top dose activity change, negative = inhibition, actives largely listed as inhibitors; hit rate 1.6% among 76,000; calls by dose curve; also: % is scaled to controls: 0 for no effect and ±100 for the full control effect; nearly all actives have a fitted effect of over 60% in size
#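 HEK293 cells stably expressing human Npr1 and cGMP GloSensor pGS-40F, loaded 2 h with 2% GloSensor reagent, given compound 30 min at room temperature. Luminescence read before and 20 min after 0.1 nM hNppA.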
# NPR1 antag cnf: hNpr1 antagonism, confirmation assay; shares compounds with hNpr1 antagonist; HEK293 hNpr1 cGMP GloSensor luminescence, ANP-stimulated; Potency, µM (top dose mostly 57.6 µM), inactives show at the highest dose activity change, negative = inhibition, actives largely listed as inhibitors; hit rate 76% among 1,400; AID 1347044; calls by dose curve; also: nearly all actives have a fitted effect of over 70% in size
# NPR2 antag: hNpr2 antagonism, selectivity versus Npr1; HEK293 hNpr2 GloSensor cGMP luminescence, CNP-stimulated; AID 1347046; shares compounds with hNpr1 antagonist; hit rate 67% among 1,400; Potency, µM (series often up to 57.6 µM), for the others: at the top dose activity change, negative = inhibition, usual class: inhibitors; calls by dose curve; also: nearly all actives have a fitted effect of over 70% in size
# Target sequence (P20594 whole entry, looked up): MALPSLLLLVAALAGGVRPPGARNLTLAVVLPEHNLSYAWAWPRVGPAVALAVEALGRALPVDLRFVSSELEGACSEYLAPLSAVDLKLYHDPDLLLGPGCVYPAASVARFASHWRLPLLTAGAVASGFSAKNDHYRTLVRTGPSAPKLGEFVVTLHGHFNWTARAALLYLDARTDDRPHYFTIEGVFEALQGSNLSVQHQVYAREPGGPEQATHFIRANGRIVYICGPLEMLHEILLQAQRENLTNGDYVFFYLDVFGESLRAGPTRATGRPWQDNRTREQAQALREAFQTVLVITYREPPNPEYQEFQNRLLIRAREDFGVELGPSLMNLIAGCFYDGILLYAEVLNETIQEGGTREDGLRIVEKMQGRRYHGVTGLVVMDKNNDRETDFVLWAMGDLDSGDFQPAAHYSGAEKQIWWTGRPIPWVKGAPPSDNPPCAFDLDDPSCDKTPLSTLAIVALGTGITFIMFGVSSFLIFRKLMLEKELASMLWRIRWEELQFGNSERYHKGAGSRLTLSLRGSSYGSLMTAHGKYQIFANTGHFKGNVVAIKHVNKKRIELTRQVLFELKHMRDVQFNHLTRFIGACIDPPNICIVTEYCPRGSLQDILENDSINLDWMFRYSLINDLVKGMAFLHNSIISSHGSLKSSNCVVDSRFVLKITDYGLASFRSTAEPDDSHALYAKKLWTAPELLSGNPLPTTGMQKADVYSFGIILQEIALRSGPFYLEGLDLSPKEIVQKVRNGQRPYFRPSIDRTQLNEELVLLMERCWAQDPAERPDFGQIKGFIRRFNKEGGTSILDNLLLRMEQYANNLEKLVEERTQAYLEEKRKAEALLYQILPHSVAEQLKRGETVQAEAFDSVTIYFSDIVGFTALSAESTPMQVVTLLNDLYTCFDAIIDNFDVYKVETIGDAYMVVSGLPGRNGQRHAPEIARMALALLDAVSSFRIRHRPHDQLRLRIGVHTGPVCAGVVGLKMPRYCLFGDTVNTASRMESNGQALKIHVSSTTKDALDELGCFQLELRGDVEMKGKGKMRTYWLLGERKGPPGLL
# FLuc counter: inhibits firefly luciferase, false Npr1 antagonist flag | purified FLuc enzyme, luminescence, Km substrate | hit rate 0.7% among 1,400 | Potency, µM (series often up to 57.6 µM), without a hit: at the highest dose activity change, negative = inhibition, usual class: inhibitors | AID 1347047 | shares compounds with hNpr1 antagonist; also: 0% is about no effect
# GloSensor cGMP: counter-screen for Npr1 antagonists: GloSensor control cell line. shares compounds with hNpr1 antagonist. HEK293 GloSensor cGMP, SNP-stimulated, luminescence. Potency, µM (top dose mostly 57.6 µM), inactives show at the highest dose activity change, negative = inhibition, actives largely listed as inhibitors. hit rate 69% among 1,400; calls by dose curve; also: % is scaled to controls: 0 for no effect and ±100 for the full control effect; nearly all actives have a fitted effect of over 70% in size
# Active calls of the source: *; i = inactive; ? = inconclusive; / = not tested or not shown; [ ] = remark or other dose. Unless noted, calls follow the shape of the dose curve; as a rule, active = well fitted curve in the direction sought with a large enough effect; inconclusive = small, poorly fitted or top-dose-only effect, or another doubt; inactive = no such curve, though single readings can be large; an effect the other way counts as inactive or inconclusive. Potency is read from the fitted curve at half-maximal effect.
SMILES,FLuc inh,3T3 cytotox,HEK293 tox,GPT2 inhibitor,hNpr1 antagonist,NPR1 antag cnf,NPR2 antag,FLuc counter,GloSensor cGMP
Cn1nccc1C(=O)N1CCC2(CC1)OC(=O)N(Cc1ccccc1)C2(C)c1ccccc1 (stereo not drawn),i,?,3%,-15%,3%,/,/,/,/
O=C(NCc1ccccc1)c1nc2sccn2c1-c1cccc(C(F)(F)F)c1,/,-15%,-24%,-15%,/,/,/,/,/
COCC(=O)N1CCC(C(=O)N2CCC3(CC2)CC(=O)Nc2ccccc2O3)CC1,/,1%,i,-9%,/,/,/,/,/
O=C(NCC1CCCCCC1)C1CCCN(Cc2cccc(-c3ccc(F)cc3F)c2)C1 (stereo not drawn),/,?,?,-3%,/,/,/,/,/
CC(C)c1cc(N2C[C@H](O)[C@@H](N3CCCCC3)C2)n2nccc2n1,i,-2%,-9%,i[11.5 µM],2%,/,/,/,/
Cc1ccsc1C(=O)N1CCN(c2cc(-c3ccc(Cl)cc3)[nH]n2)CC1,i,25µM*,?,i,13µM*,24µM*,27µM*,-11%,22µM*
COc1ccc(CN2C[C@H]3CN(Cc4ccc(C)cc4)CCN3C2=O)cc1,i,?,?,-4%[88.5 µM],18µM*,18µM*,22µM*,-8%[86.2 µM],20µM*
COc1ccc(CCCNc2cc(C3CC(O)C3)ncn2)cc1 (stereo not drawn),i,-27%,?,-5%,10µM*,19µM*,19µM*,-1%,14µM*
COc1ccc(C2Cn3nnc(-c4noc(-c5cccs5)n4)c3CO2)cc1 (stereo not drawn),i,-8%,-2%,i,-8%,/,/,/,/
CCNC(=O)N1CC(C(=O)NCc2cccc(C)c2)CC(c2ccc(F)c(C)c2)C1 (stereo not drawn),i,?,?,i,22µM*,?,?,0%,?
O=C(CCC1CCN(c2cc(NC3CC3)ncn2)CC1)N1CCN(c2ccccc2F)CC1,i,?,?,i,13µM*,24µM*,22µM*,-23%,24µM*
Cn1nccc1C(=O)N1CCCN(CCc2ccccc2)c2ccccc21,i,?,?,i,?,19µM*,14µM*,-1%,-29%
COCCNC(=O)c1nc2sccn2c1-c1ccc(C(F)(F)F)cc1,/,?,-27%,-15%,/,/,/,/,/
Cc1cccc(NC(=O)Cn2c(N3CCc4ccccc4C3)nc(C)cc2=O)c1,i,?,45µM*,i,-28%,-29%,?,0%,?
Cc1ccc(C2Cn3nnc(C(=O)N4CCN(C(=O)c5cc(Cl)ccc5F)CC4)c3CO2)cc1 (stereo not drawn),i,?,?,-8%,?,15µM*,19µM*,-2%,17µM*
CS(=O)(=O)N1Cc2ccccc2CC2(CCN(Cc3ccccc3)C2)C1 (stereo not drawn),/,-7%,?,1%,/,/,/,/,/
O=C(NCc1cccc(F)c1)c1nc2c(o1)CCN(Cc1cc(F)ccc1F)CC2,i,50µM*,?,3%[88.5 µM],?,40µM*,?,0%[86.2 µM],40µM*
O=C(c1ccc(Cl)cc1Cl)N1CCN(c2cc(-c3cccs3)[nH]n2)CC1,i,8.9µM*,45µM*,-6%,10µM*,24µM*,19µM*,1%,22µM*

# Screening results (PubChem)
